Compounds without any hit were thinned out: in the full panel of roughly 79,000, 15% have a hit. Activity calls are given as the source filed them. Cut-off read from the data, not from the text of the source: active = growth inhibition above about 70%; inactive = the rest.
Columns and labels:
[1] = NCI Yeast Anticancer Drug Screen. Data for the rad52 strain (AID 147);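 note: 0% = growth of vehicle-treated control cultures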; settings: S. cerevisiae rad52 mutant growth inhibition, hits give high values
How it was run: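 Inhibition of yeast growth, referenced to vehicle controls, was the measured output for a strain with defective DNA damage repair.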

[2] = NCI Yeast Anticancer Drug Screen. Data for the wt1 strain (AID 149);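 note: 0% = growth of vehicle-treated wt1 cultures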; settings: S. cerevisiae wt1 strain (SPY 50644) growth inhibition, hits give high values
How it was run: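 wt1 yeast, compound-treated; % growth inhibition vs vehicle control.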

[3] = NCI Yeast Anticancer Drug Screen. Data for the mgt1 strain (AID 153); settings: S. cerevisiae mgt1 mutant growth inhibition, hits give high values
How it was run: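 In the mgt1 strain, test compounds were added and growth inhibition was determined relative to vehicle-treated controls.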

[4] = NCI Yeast Anticancer Drug Screen. Data for the rad50 strain (AID 155);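 note: 0% = growth of vehicle-only cultures of the same strain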; settings: S. cerevisiae rad50 strain growth inhibition, hits give high values
How it was run: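 Genetically altered yeast (DNA repair pathway); compound treatment; growth inhibition vs vehicle ctrl.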

[5] = NCI Yeast Anticancer Drug Screen. Data for the mec2-1 strain (AID 157); settings: S. cerevisiae mec2-1 strain, hits give high values
How it was run: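 Each compound was tested on mec2-1 yeast, a strain altered in DNA damage repair or cell cycle control. Growth inhibition is reported relative to vehicle.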

[6] = NCI Yeast Anticancer Drug Screen. Data for the sgs1 mgt1 strain (AID 161);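 note: 0% = growth of cultures given vehicle only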; settings: S. cerevisiae sgs1 mgt1 strain, hits give high values
How it was run: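 Inhibition of yeast growth, normalised to vehicle-treated controls, is reported for a strain bearing genetic alterations in DNA damage repair.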

[7] = NCI Yeast Anticancer Drug Screen. Data for the CLN2oe strain (AID 163);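 note: 0% = growth of vehicle-only control cultures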; settings: S. cerevisiae CLN2oe strain, hits give high values
How it was run: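 First, the altered yeast strain was treated with each compound; second, its growth was measured; finally, inhibition was derived by comparison with vehicle controls.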

[8] = NCI Yeast Anticancer Drug Screen. Data for the cln2 rad14 strain (AID 165);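 note: 0% = growth equal to vehicle treated cultures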; settings: S. cerevisiae cln2 rad14 strain, hits give high values
How it was run: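 Test compounds were added to cln2 rad14 yeast cultures; inhibition of growth was then determined by comparison with vehicle treatment.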

[9] = NCI Yeast Anticancer Drug Screen. Data for the bub3 strain (AID 167); settings: S. cerevisiae bub3 mutant strain, hits give high values
How it was run: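 Yeast carrying a defined mutation is treated with each compound, and growth is compared with that of vehicle-exposed cells to give inhibition.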

[10] = NCI Yeast Anticancer Drug Screen. Data for the wt2 strain (AID 169);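 note: 0% = growth of vehicle-treated yeast cultures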; settings: S. cerevisiae wt2 strain growth inhibition, hits give high values
How it was run: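 The panel's yeast strains carry defined changes in DNA repair or cell cycle genes. Each strain is grown with compound, and growth loss is scored relative to vehicle.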

[11] = NCI Yeast Anticancer Drug Screen. Data for the mlh1 strain (AID 171);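 note: 0% = growth of vehicle-treated control cultures of the same strain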; settings: S. cerevisiae mlh1 strain growth inhibition, hits give high values
How it was run: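 Inhibition values reflect reduced yeast growth in the presence of compound, referenced to vehicle controls, using a strain chosen for its alteration in DNA repair or cell cycle control.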

[12] = NCI Yeast Anticancer Drug Screen. Data for the sgs1 strain (AID 173);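 note: 0% = growth of vehicle-only control cultures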; settings: S. cerevisiae sgs1 mutant, hits give high values
How it was run: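 Vehicle-treated cultures served as reference for growth inhibition of a yeast strain altered in DNA damage repair or cell cycle control after compound exposure.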

[13] = NCI Yeast Anticancer Drug Screen. Data for the mlh1 rad18 strain (AID 175); settings: S. cerevisiae mlh1 rad18 strain growth inhibition, hits give high values
How it was run: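 Inhibition values reflect reduced growth of mutant yeast versus vehicle-treated controls following compound exposure; the mutations affect DNA damage repair.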

[14] = NCI Yeast Anticancer Drug Screen. Data for the rad18 strain (AID 177); settings: S. cerevisiae rad18 mutant growth inhibition, hits give high values
How it was run: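 Steps: expose repair-mutant yeast to compound; measure growth; express as inhibition relative to vehicle control.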

[15] = NCI Yeast Anticancer Drug Screen. Data for the rad50EPP+ strain (AID 151);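 note: 0% = growth of vehicle-treated control cultures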; settings: S. cerevisiae rad50 mutant strain, hits give high values
How it was run: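 Genetically defined yeast (rad50EPP+, DNA damage repair alteration) is grown with compound, and inhibition of growth is expressed relative to vehicle-treated controls.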

[16] = NCI Yeast Anticancer Drug Screen. Data for the rad14 strain (AID 159);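 note: 0% = growth of vehicle-treated control cultures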; settings: S. cerevisiae rad14 strain growth inhibition, hits give high values
How it was run: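 Test compounds were applied to a repair-deficient yeast strain. Its growth was then compared with that of cultures given vehicle alone, and inhibition was expressed relative to those controls.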

[17] = at 5.0 µM (retest, dose inferred, filed as 0.5)
[18] = at 50.0 µM (retest, dose inferred, filed as 5.0)

Measured: growth inhibition

Cc1nc(-[n+]2nc(-c3ccncc3)nn2-c2ccccc2)sc1C
active: [3]; at 100.0 µM 78% | [5]; at 50.0 µM 78.5% | [6]; [18] 76% | [6]; at 50.0 µM 74.8% | [10]; at 100.0 µM 72% | [11]; at 100.0 µM 72% | [12]; at 100.0 µM 77% | [13]; at 50.0 µM 76.2%
inactive: [1]; at 1.2 µM -2% | [1]; at 3.7 µM -2% | [1]; at 11.0 µM 0% | [1]; at 33.0 µM 38% | [1]; at 100.0 µM 5% | [2]; at 1.2 µM -1% | [2]; at 3.7 µM -2% | [2]; at 11.0 µM -14% | [2]; at 33.0 µM 9% | [2]; at 100.0 µM -11% | [3]; at 1.2 µM -4% | [3]; at 3.7 µM -5% | [3]; at 11.0 µM 8% | [3]; at 33.0 µM 54% | [4]; at 1.2 µM -3% | [4]; at 3.7 µM -46% | [4]; [17] 1% | [4]; at 11.0 µM 3% | [4]; at 33.0 µM 48% | [4]; [18] 21% | [4]; at 50.0 µM 66.2% | [4]; at 100.0 µM 58% | [5]; at 1.2 µM -1% | [5]; at 3.7 µM -2% | [5]; [17] 0% | [5]; at 11.0 µM -3% | [5]; at 33.0 µM 33% | [5]; [18] -28% | [5]; at 100.0 µM 39% | [6]; [17] 7% | [7]; at 1.2 µM -4% | [7]; at 3.7 µM -3% | [7]; at 11.0 µM -6% | [7]; at 33.0 µM 25% | [7]; at 100.0 µM 14% | [8]; [17] 0% | [8]; [18] 11% | [8]; at 50.0 µM 63.9% | [9]; at 1.2 µM -1% | [9]; at 3.7 µM -5% | [9]; [17] -45% | [9]; at 11.0 µM -5% | [9]; at 33.0 µM 38% | [9]; [18] 60% | [9]; at 50.0 µM 48% | [9]; at 100.0 µM 18% | [10]; at 1.2 µM -2% | [10]; at 3.7 µM 2% | [10]; at 11.0 µM 18% | [10]; at 33.0 µM 50% | [11]; at 1.2 µM -2% | [11]; at 3.7 µM -5% | [11]; at 11.0 µM 7% | [11]; at 33.0 µM 58% | [12]; at 1.2 µM -2% | [12]; at 3.7 µM 7% | [12]; at 11.0 µM 45% | [12]; at 33.0 µM 69% | [13]; [17] 3% | [13]; [18] 48% | [14]; at 1.2 µM 1% | [14]; at 3.7 µM 3% | [14]; at 11.0 µM 7% | [14]; at 33.0 µM 46% | [14]; at 100.0 µM 45%

COc1cc2c(c(OC)c1OC)-c1c(cc3c(c1OC)OCO3)CC(C)C(C)(O)C2OC(=O)c1ccccc1 (stereo unspecified)
inactive: [1]; at 1.2 µM -26% | [1]; at 3.7 µM -15% | [1]; at 11.0 µM -25% | [1]; at 33.0 µM -22% | [1]; at 100.0 µM 47% | [2]; at 1.2 µM -16% | [2]; at 3.7 µM -26% | [2]; at 11.0 µM -10% | [2]; at 33.0 µM 7% | [2]; at 100.0 µM 3% | [15]; at 1.2 µM -2% | [15]; at 3.7 µM -19% | [15]; at 11.0 µM -26% | [15]; at 33.0 µM -21% | [15]; at 100.0 µM 5% | [4]; at 1.2 µM -53% | [4]; at 3.7 µM -18% | [4]; [17] -3% | [4]; at 11.0 µM -25% | [4]; at 33.0 µM -17% | [4]; [18] 40% | [4]; at 100.0 µM 50% | [5]; at 1.2 µM -2% | [5]; at 3.7 µM 12% | [5]; [17] -8% | [5]; at 11.0 µM 16% | [5]; at 33.0 µM 12% | [5]; [18] 13% | [5]; at 50.0 µM 55.5% | [5]; at 100.0 µM 34% | [16]; at 1.2 µM 9% | [16]; at 3.7 µM 1% | [16]; at 11.0 µM -5% | [16]; at 33.0 µM -4% | [16]; at 100.0 µM 33% | [6]; [17] 19% | [6]; [18] 68% | [8]; [17] 10% | [8]; [18] 68% | [8]; at 50.0 µM 50.2% | [9]; at 1.2 µM -8% | [9]; at 3.7 µM 11% | [9]; [17] -2% | [9]; at 11.0 µM 10% | [9]; at 33.0 µM 22% | [9]; [18] 49% | [9]; at 100.0 µM 36% | [10]; at 1.2 µM -26% | [10]; at 3.7 µM -28% | [10]; at 11.0 µM -29% | [10]; at 33.0 µM 33% | [11]; at 1.2 µM -13% | [11]; at 3.7 µM -6% | [11]; at 11.0 µM -13% | [11]; at 33.0 µM -9% | [11]; at 100.0 µM 56% | [12]; at 1.2 µM -1% | [12]; at 3.7 µM -9% | [12]; at 11.0 µM 9% | [12]; at 33.0 µM -6% | [12]; at 100.0 µM 69% | [13]; [17] 3% | [13]; [18] 47% | [14]; at 1.2 µM -45% | [14]; at 3.7 µM -37% | [14]; at 11.0 µM -26% | [14]; at 33.0 µM -10% | [14]; at 100.0 µM 46%
active: [4]; at 50.0 µM 71.2% | [6]; at 50.0 µM 85.4% | [9]; at 50.0 µM 72.2% | [10]; at 100.0 µM 93% | [13]; at 50.0 µM 87.8%

Brc1ccc(-c2cc3c(cc2C2SCCS2)OCO3)cc1
active: [6]; [18] 70% | [9]; [18] 74%
inactive: [1]; at 1.2 µM -21% | [1]; at 3.7 µM -21% | [1]; at 11.0 µM -16% | [1]; at 33.0 µM 8% | [1]; at 100.0 µM 27% | [15]; at 1.2 µM -4% | [15]; at 3.7 µM -10% | [15]; at 11.0 µM 9% | [15]; at 33.0 µM 29% | [15]; at 100.0 µM 51% | [3]; at 1.2 µM -52% | [3]; at 3.7 µM -45% | [3]; at 11.0 µM -36% | [3]; at 33.0 µM -6% | [3]; at 100.0 µM 50% | [4]; at 1.2 µM -23% | [4]; at 3.7 µM -13% | [4]; [17] -19% | [4]; at 11.0 µM -13% | [4]; at 33.0 µM 14% | [4]; [18] 48% | [4]; at 50.0 µM 63.8% | [4]; at 100.0 µM 30% | [5]; at 1.2 µM -29% | [5]; at 3.7 µM -29% | [5]; [17] -57% | [5]; at 11.0 µM -31% | [5]; at 33.0 µM -27% | [5]; [18] 11% | [5]; at 50.0 µM 22.2% | [5]; at 100.0 µM -15% | [16]; at 1.2 µM -35% | [16]; at 3.7 µM -24% | [16]; at 11.0 µM -30% | [16]; at 33.0 µM -7% | [16]; at 100.0 µM 25% | [6]; [17] -18% | [6]; at 50.0 µM 66.6% | [7]; at 1.2 µM -18% | [7]; at 3.7 µM -25% | [7]; at 11.0 µM -28% | [7]; at 33.0 µM -10% | [7]; at 100.0 µM 13% | [8]; [17] 9% | [8]; [18] 32% | [8]; at 50.0 µM 21.1% | [9]; at 1.2 µM -16% | [9]; at 3.7 µM -8% | [9]; [17] 5% | [9]; at 11.0 µM -15% | [9]; at 33.0 µM 2% | [9]; at 50.0 µM 44.9% | [9]; at 100.0 µM 22% | [10]; at 1.2 µM -1% | [10]; at 3.7 µM -11% | [10]; at 11.0 µM -15% | [10]; at 33.0 µM 13% | [10]; at 100.0 µM 43%

From PubChem BioAssay (NCI)
